Measured values as given in PubChem BioAssay AID1159580 (chemical genetic matrix, 2015).
Values joined by “and” are separate entries in the source; they are usually repeats but may differ in a detail not shown here. Equal entries are not always repeated. In all, about 5,500 compounds went through this assay and about 2,000 (36%) were called active. Another 18% or so got no clear call; they are omitted. Cut-off read from the data, not from the text of the source: active = normalized growth mostly below about 0.91 (no sharp cut-off); inconclusive = no clear call, values can overlap the other calls; inactive = mostly above about 0.92. This is one part of the list.

Experiment: chemical genetic growth profiling, strain panel (AID 1159580);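 note: tested at 20 µM; growth read once vehicle control cultures reached saturation at 30 °C; 1 = growth at the plate median or of vehicle wells; lower values mean less growth of the strain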
Settings: S. cerevisiae deletion strains, growth OD

Measured: normalized growth

CC(=O)Oc1ccccc1C(=O)Oc1ccccc1C(=O)O
inactive: locus YAL013W, strain DEP1, stronger effect = lower value 0.989 | locus YAL021C, strain ccr4, stronger effect = lower value 1.01 | locus YAL026C, strain drs2, stronger effect = lower value 1.01 | locus YAL030W, strain snc1, stronger effect = lower value 1 | locus YBL061C, strain skt5, stronger effect = lower value 1 | locus YBR009C, strain hhf1, stronger effect = lower value 1.01 | locus YBR021W, strain FUR4, stronger effect = lower value 0.981 | locus YBR023C, strain chs3, stronger effect = lower value 0.998 | locus YBR171W, strain sec66, stronger effect = lower value 1 | locus YBR229C, strain ROT2, stronger effect = lower value 0.992 | locus YBR231C, strain swc5, stronger effect = lower value 0.995 | locus YBR279W, strain paf1, stronger effect = lower value 1 | locus YCL011C, strain gbp2, stronger effect = lower value 1.02 | locus YCL016C, strain dcc1, stronger effect = lower value 1 | locus YCL029C, strain bik1, stronger effect = lower value 0.98 | locus YCL069W, strain vba3, stronger effect = lower value 1 | locus YCR088W, strain abp1, stronger effect = lower value 1 | locus YDL005C, strain med2, stronger effect = lower value 0.995 | locus YDL035C, strain GPR1, stronger effect = lower value 1 | locus YDL040C, strain nat1, stronger effect = lower value 1 | locus YDL074C, strain BRE1, stronger effect = lower value 1.01 | locus YDL101C, strain DUN1, stronger effect = lower value 0.997 | locus YDL134C, strain PPH21, stronger effect = lower value 1.02 | locus YDL185W, strain tfp1, stronger effect = lower value 0.987 | locus YDL192W, strain arf1, stronger effect = lower value 0.993 | locus YDR001C, strain nth1, stronger effect = lower value 1.01 | locus YDR069C, strain doa4, stronger effect = lower value 0.996 | locus YDR101C, strain arx1, stronger effect = lower value 0.994 | locus YDR137W, strain rgp1, stronger effect = lower value 1 | locus YDR150W, strain NUM1, stronger effect = lower value 0.996 | locus YDR159W, strain sac3, stronger effect = lower value 0.962 | locus YDR162C, strain NBP2, stronger effect = lower value 1.02 | locus YDR195W, strain ref2 0.962 | locus YDR297W, strain sur2, stronger effect = lower value 1.01 | locus YDR318W, strain mcm21, stronger effect = lower value 0.986 | locus YDR334W, strain swr1, stronger effect = lower value 1 | locus YDR335W, strain msn5, stronger effect = lower value 1 | locus YDR388W, stronger effect = lower value 0.986 | locus YDR392W, strain spt3, stronger effect = lower value 0.954 | locus YDR502C, strain sam2, stronger effect = lower value 0.985 | locus YEL003W, strain gim4, stronger effect = lower value 1.01 | locus YEL037C, strain rad23, stronger effect = lower value 1 | locus YEL061C, strain CIN8 (second series), stronger effect = lower value 1.01 | locus YEL061C, strain CIN8, stronger effect = lower value 0.999 | locus YER015W, strain faa2, stronger effect = lower value 0.997 | locus YER016W, strain bim1, stronger effect = lower value 1 | locus YER110C, stronger effect = lower value 0.98 | locus YER111C, strain swi4, stronger effect = lower value 0.994 | locus YER155C, strain BEM2 (second series), stronger effect = lower value 1.02 | locus YER155C, strain BEM2, stronger effect = lower value 0.986 | locus YER167W, strain BCK2, stronger effect = lower value 0.991 | locus YFR010W, strain ubp6, stronger effect = lower value 1.02 | locus YGL078C, strain dbp3, stronger effect = lower value 0.977 | locus YGL086W, strain mad1, stronger effect = lower value 0.984 | locus YGL167C, strain pmr1, stronger effect = lower value 0.996 | locus YGL173C, strain kem1, stronger effect = lower value 1.02 | locus YGL227W, strain vid30, stronger effect = lower value 0.998 | locus YGL240W, strain doc1, stronger effect = lower value 0.978 | locus YGL248W, strain PDE1, stronger effect = lower value 0.992 | locus YGL253W, strain hxk2, stronger effect = lower value 0.996 | locus YGR078C, strain PAC10, stronger effect = lower value 1.01 | locus YGR135W, strain pre9, stronger effect = lower value 0.999 | locus YGR229C, strain SMI1, stronger effect = lower value 1.01 | locus YGR252W, strain gcn5, stronger effect = lower value 0.966 | locus YHR013C, strain ard1, stronger effect = lower value 1.01 | locus YHR027C, strain rpn1, stronger effect = lower value 0.985 | locus YHR030C, strain SLT2, stronger effect = lower value 0.991 and 0.986 | locus YHR079C, strain IRE1 (second series), stronger effect = lower value 0.983 | locus YHR079C, strain IRE1, stronger effect = lower value 0.995 | locus YHR094C, strain hxt1, stronger effect = lower value 0.98 | locus YHR129C, strain ARP1, stronger effect = lower value 1 | locus YHR142W, strain chs7, stronger effect = lower value 1.01 | locus YHR200W, strain rpn10, stronger effect = lower value 0.97 | locus YIL066C, strain RNR3, stronger effect = lower value 0.982 | locus YIL073C, strain SPO22, stronger effect = lower value 0.975 | locus YIL125W, strain kgd1, stronger effect = lower value 0.977 | locus YIR030C, strain dcg1, stronger effect = lower value 0.983 | locus YJL092W, strain hpr5, stronger effect = lower value 1.01 | locus YJL095W, strain BCK1 (second series), stronger effect = lower value 0.997 | locus YJL095W, strain BCK1, stronger effect = lower value 1.01 and 1 | locus YJL115W, strain asf1, stronger effect = lower value 1.01 | locus YJL129C, strain trk1, stronger effect = lower value 1.01 | locus YJL134W, strain LCB3, stronger effect = lower value 0.992 | locus YJL154C, strain vps35, stronger effect = lower value 1 | locus YJL164C, strain tpk1, stronger effect = lower value 0.996 | locus YJL166W, strain qcr8, stronger effect = lower value 1.01 | locus YJL168C, strain set2, stronger effect = lower value 0.981 | locus YJL187C, strain SWE1 (second series), stronger effect = lower value 0.993 | locus YJL187C, strain SWE1, stronger effect = lower value 1.01 | locus YJR043C, strain POL32, stronger effect = lower value 0.995 | locus YJR066W, strain TOR1, stronger effect = lower value 0.905
